# Calls of active or inactive are those of the source.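 The calls were made as follows: active = normalized viability below 100% at a tested concentration; inactive = the rest.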
# Experiment: ovarian cancer cell viability with rucaparib, profiling panel, oncology-focused library, rucaparib conditional (AID 1508598)
# Settings: patient-derived ovarian cancer cells, CellTiter-Glo viability, 144 h; at 1.25 µM; OCI-C5x cells; without rucaparib; stronger effect = lower value
row,SMILES,viability
1,O=c1[nH]c(=O)n([C@@H]2C[C@H](O)[C@@H](CO)O2)cc1F,128% (inactive)
2,COc1cccc2c1C(=O)c1c(O)c3c(c(O)c1C2=O)C[C@@](O)(C(C)=O)C[C@H]3O[C@H]1C[C@H](N)[C@H](O)[C@H](C)O1,1.21% (active)
3,C[C@]12CC[C@H]3c4ccc(O)cc4CC[C@H]3[C@@H]1CC[C@H]2O,124% (inactive)
4,CC1=C(/C=C/C(C)=C\C=C\C(C)=C/C(=O)O)C(C)(C)CCC1,105% (inactive)
5,CC(C)CC(CC(=O)NO)C(=O)N[C@@H](Cc1ccc2ccccc2c1)C(=O)N[C@@H](C)C(=O)NCCN (stereo partly specified),112% (inactive)
6,COc1cccc2c1C(=O)c1c(O)c3c(c(O)c1C2=O)C[C@@](O)(C(=O)CO)C[C@H]3O[C@H]1C[C@H](N)[C@@H](O)[C@H](C)O1,31.1% (active)
7,COc1ccc(C2=N[C@H](c3ccc(Cl)cc3)[C@@H](c3ccc(Cl)cc3)N2C(=O)N2CCNC(=O)C2)c(OC(C)C)c1,102% (inactive)
8,CO[C@H]1C[C@H]2CC[C@@H](C)[C@@](O)(O2)C(=O)C(=O)N2CCCC[C@H]2C(=O)O[C@H]([C@H](C)C[C@@H]2CC[C@H](OC(=O)C(C)(CO)CO)[C@H](OC)C2)CC(=O)[C@H](C)/C=C(\C)[C@@H](O)[C@@H](OC)C(=O)[C@H](C)C[C@H](C)/C=C/C=C/C=C/1C,95.8% (active)
9,O=C(O)c1cc(I)ccc1NC(=O)[C@H](Cc1ccccc1)NCc1ccccc1,115% (inactive)
10,Nc1ncn([C@@H]2O[C@H](CO)[C@@H](O)[C@@H]2O)c(=O)n1,123% (inactive)
11,CO[C@H]1C[C@@H]2CC[C@@H](C)[C@@](O)(O2)C(=O)C(=O)N2CCCC[C@H]2C(=O)O[C@H]([C@H](C)C[C@@H]2CC[C@@H](O)[C@H](OC)C2)CC(=O)[C@H](C)/C=C(\C)[C@@H](O)[C@H](OC)C(=O)[C@H](C)C[C@H](C)/C=C/C=C/C=C/1C,99.2% (active)
12,CC(=O)OCC(=O)[C@]1(O)[C@H](C)C[C@H]2[C@@H]3CCC4=CC(=O)C=C[C@]4(C)[C@]3(F)[C@H](O)C[C@@]21C,123% (inactive)
13,CC[C@]1(O)C[C@@H]2CN(CCc3c([nH]c4ccccc34)[C@@](C(=O)OC)(c3cc4c(cc3OC)N(C=O)[C@H]3[C@@](O)(C(=O)OC)[C@H](OC(C)=O)[C@]5(CC)C=CCN6CC[C@@]43[C@@H]65)C2)C1,23.5% (active)
14,C[C@@]12CC[C@H]3c4ccc(O)cc4C[C@@H](CCCCCCCCCS(=O)CCCC(F)(F)C(F)(F)F)[C@H]3[C@@H]1CC[C@@H]2O (stereo partly specified),112% (inactive)
15,CC(=O)O[C@@]1(C(C)=O)CC[C@H]2[C@@H]3C[C@H](C)C4=CC(=O)CC[C@]4(C)[C@@H]3CC[C@@]21C,120% (inactive)
16,CC(=O)O[C@]12CO[C@@H]1C[C@H](O)[C@]1(C)C(=O)[C@H](O)C3=C(C)[C@H](OC(=O)[C@H](O)[C@@H](NC(=O)OC(C)(C)C)c4ccccc4)C[C@](O)([C@H](OC(=O)c4ccccc4)C21)C3(C)C (stereo partly specified),41.3% (active)
17,CCC1=CC2CN(C1)Cc1c([nH]c3ccccc13)[C@@](C(=O)OC)(c1cc3c(cc1OC)N(C)[C@H]1[C@@](O)(C(=O)OC)[C@H](OC(C)=O)[C@]4(CC)C=CCN5CC[C@@]31[C@H]54)C2 (stereo partly specified),21.7% (active)
18,CC(=O)O[C@H]1C(=O)[C@@]2(C)C([C@H](OC(=O)c3ccccc3)[C@]3(O)C[C@H](OC(=O)[C@H](O)[C@@H](NC(=O)c4ccccc4)c4ccccc4)C(C)=C1C3(C)C)[C@]1(OC(C)=O)CO[C@@H]1C[C@H]2O (stereo partly specified),32.8% (active)

# Same assay, conditions: patient-derived ovarian cancer cells, CellTiter-Glo viability, 144 h; at 1.25 µM; OCI-P5x cells; with rucaparib 20 µM; stronger effect = lower value; 100% = cells with rucaparib alone
row,SMILES,viability
1,O=c1[nH]c(=O)n([C@@H]2C[C@H](O)[C@@H](CO)O2)cc1F,89.4% (active)
2,COc1cccc2c1C(=O)c1c(O)c3c(c(O)c1C2=O)C[C@@](O)(C(C)=O)C[C@H]3O[C@H]1C[C@H](N)[C@H](O)[C@H](C)O1,15.7% (active)
3,C[C@]12CC[C@H]3c4ccc(O)cc4CC[C@H]3[C@@H]1CC[C@H]2O,110% (inactive)
4,CC1=C(/C=C/C(C)=C\C=C\C(C)=C/C(=O)O)C(C)(C)CCC1,92.6% (active)
5,CC(C)CC(CC(=O)NO)C(=O)N[C@@H](Cc1ccc2ccccc2c1)C(=O)N[C@@H](C)C(=O)NCCN (stereo partly specified),85.1% (active)
6,COc1cccc2c1C(=O)c1c(O)c3c(c(O)c1C2=O)C[C@@](O)(C(=O)CO)C[C@H]3O[C@H]1C[C@H](N)[C@@H](O)[C@H](C)O1,11.7% (active)
7,COc1ccc(C2=N[C@H](c3ccc(Cl)cc3)[C@@H](c3ccc(Cl)cc3)N2C(=O)N2CCNC(=O)C2)c(OC(C)C)c1,98.1% (active)
8,CO[C@H]1C[C@H]2CC[C@@H](C)[C@@](O)(O2)C(=O)C(=O)N2CCCC[C@H]2C(=O)O[C@H]([C@H](C)C[C@@H]2CC[C@H](OC(=O)C(C)(CO)CO)[C@H](OC)C2)CC(=O)[C@H](C)/C=C(\C)[C@@H](O)[C@@H](OC)C(=O)[C@H](C)C[C@H](C)/C=C/C=C/C=C/1C,77% (active)
9,O=C(O)c1cc(I)ccc1NC(=O)[C@H](Cc1ccccc1)NCc1ccccc1,80.7% (active)
10,Nc1ncn([C@@H]2O[C@H](CO)[C@@H](O)[C@@H]2O)c(=O)n1,105% (inactive)
11,CO[C@H]1C[C@@H]2CC[C@@H](C)[C@@](O)(O2)C(=O)C(=O)N2CCCC[C@H]2C(=O)O[C@H]([C@H](C)C[C@@H]2CC[C@@H](O)[C@H](OC)C2)CC(=O)[C@H](C)/C=C(\C)[C@@H](O)[C@H](OC)C(=O)[C@H](C)C[C@H](C)/C=C/C=C/C=C/1C,93.7% (active)
12,CC(=O)OCC(=O)[C@]1(O)[C@H](C)C[C@H]2[C@@H]3CCC4=CC(=O)C=C[C@]4(C)[C@]3(F)[C@H](O)C[C@@]21C,97.6% (active)
13,CC[C@]1(O)C[C@@H]2CN(CCc3c([nH]c4ccccc34)[C@@](C(=O)OC)(c3cc4c(cc3OC)N(C=O)[C@H]3[C@@](O)(C(=O)OC)[C@H](OC(C)=O)[C@]5(CC)C=CCN6CC[C@@]43[C@@H]65)C2)C1,44.2% (active)
14,C[C@@]12CC[C@H]3c4ccc(O)cc4C[C@@H](CCCCCCCCCS(=O)CCCC(F)(F)C(F)(F)F)[C@H]3[C@@H]1CC[C@@H]2O (stereo partly specified),119% (inactive)
15,CC(=O)O[C@@]1(C(C)=O)CC[C@H]2[C@@H]3C[C@H](C)C4=CC(=O)CC[C@]4(C)[C@@H]3CC[C@@]21C,106% (inactive)
16,CC(=O)O[C@]12CO[C@@H]1C[C@H](O)[C@]1(C)C(=O)[C@H](O)C3=C(C)[C@H](OC(=O)[C@H](O)[C@@H](NC(=O)OC(C)(C)C)c4ccccc4)C[C@](O)([C@H](OC(=O)c4ccccc4)C21)C3(C)C (stereo partly specified),55.9% (active)
17,CCC1=CC2CN(C1)Cc1c([nH]c3ccccc13)[C@@](C(=O)OC)(c1cc3c(cc1OC)N(C)[C@H]1[C@@](O)(C(=O)OC)[C@H](OC(C)=O)[C@]4(CC)C=CCN5CC[C@@]31[C@H]54)C2 (stereo partly specified),45.2% (active)
18,CC(=O)O[C@H]1C(=O)[C@@]2(C)C([C@H](OC(=O)c3ccccc3)[C@]3(O)C[C@H](OC(=O)[C@H](O)[C@@H](NC(=O)c4ccccc4)c4ccccc4)C(C)=C1C3(C)C)[C@]1(OC(C)=O)CO[C@@H]1C[C@H]2O (stereo partly specified),56.9% (active)

# From PubChem BioAssay
